The full list was thinned out, with hits kept by preference.
S aureus helic: S. aureus DNA helicase inhibition | purified S. aureus helicase, fluorescence unwinding assay | inhibition, % (test concentration not listed) | actives 0.05% (n = 120,000) | AID 485395; in the data active = inhibition above about 25%, passing the limit was not always enough
Sa growth inh: S. aureus growth inhibition; S. aureus RN4220 growth, OD600, 20 h, 42 °C; hits give low values; relative growth, % (concentration not given with the values); actives 0.53% (n = 170,000); AID 720641;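 active = relative growth at most 50% at the other temperature and 20+ points below 30 °C, or under 10% at both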
Large screens that a line does not name were inactive; ! = not active in a repeat.

O=C(/C=C(\O)c1ccccc1)C(=O)Nc1cccc(F)c1	Sa growth inh -0.6
FC(F)(F)c1cccc2c1[nH]c1nc3ccccc3nc12	none
Cc1c2oc3c(C)ccc(C(=O)OC(C)C4NC(=O)C(C(C)C)N(C)C(=O)CN(C)C(=O)C5CCCN5C(=O)C(C(C)C)NC4=O)c3nc-2c(C(=O)OC(C)C2NC(=O)C(C(C)C)N(C)C(=O)CN(C)C(=O)C3CCCN3C(=O)C(C(C)C)NC2=O)c(N)c1=O (stereo not drawn)	Sa growth inh -0.6 (no result: S aureus helic)
CC1=CC(C)=NC2Nc3c(C)cc(C)cc3C(=N)C12 (stereo not drawn)	S aureus helic 66.0
Cc1onc(-c2ccccc2Cl)c1C(=O)N[C@@H]1C(=O)N2[C@@H]1SC(C)(C)[C@@H]2C(=O)O	Sa growth inh 0.0 (no result: S aureus helic)
Cc1ccc2oc(-c3ccccc3)cc(=NCCO)c2c1	S aureus helic 44
C=C1N(C)c2ccc(NC(=O)c3ccccc3)cc2C1(C)C	Sa growth inh 8.3
O=S(=O)(c1ccc(Cl)cc1)N1CCc2ccccc21	Sa growth inh 0.3
O=C1c2ccccc2C(=O)c2c1oc1c3c(ccc21)OCN(C1CCCC1)C3	none
CNC(=O)Nc1cc(C(F)(F)F)cc(C(F)(F)F)c1	none (no result: S aureus helic)
C[n+]1ccc(/C=C\c2ccco2)c2ccccc21	Sa growth inh 3.2
O=C(NC1CCCCC1)c1sc(=S)n2c1[nH]c(=O)c1ccccc12	Sa growth inh -0.2
COc1ccc(NC(=O)CCS(=O)(=O)c2nc(-c3cccs3)cc(C(F)(F)F)n2)cc1	none (no result: S aureus helic)
C=CCN1C(=O)S/C(=C/c2ccc(OC)c(OCC)c2)C1=O	none
CSc1nc2ccccc2n1CC(=O)N1CCc2ccccc21	none
Cc1sc2nc[nH]c(=S)c2c1-c1ccccc1	Sa growth inh -0.5
O=C(CCN1C(=O)c2ccccc2C1=O)Oc1cccc2cccnc12	Sa growth inh -0.6
C[C@H]1COc2c(N3CCN(C)CC3)c(F)cc3c(=O)c(C(=O)O)cn1c23	Sa growth inh -0.5 (no result: S aureus helic)
Cc1sc2nc[nH]c(=O)c2c1-c1ccccc1	none (no result: Sa growth inh)
S=C(Nc1ccc(Cl)c(Cl)c1)NC1CCCC1	Sa growth inh 1.3 (no result: S aureus helic)
O=C1c2ccccc2-c2nc3ccccc3nc21	Sa growth inh 5.6
COc1cccc2c1C(=O)c1c(O)c3c(c(O)c1C2=O)C[C@@](O)(C(=O)CO)C[C@@H]3O[C@H]1C[C@H](N)[C@@H](O)[C@H](C)O1	Sa growth inh 2.0 (no result: S aureus helic)
CC(NC(=O)c1ccc(Cl)cc1Cl)C(=O)NCc1cccnc1 (stereo not drawn)	none (no result: S aureus helic)
O=C(Nc1ccccc1)Nc1cccc2ccccc12	none
C/C(=N\OC(=O)c1ccc(C(F)(F)F)cc1)c1ccc[nH]1	Sa growth inh -0.3
COc1ccc(NC(=O)OCc2ccccc2)cc1OC	none
CCc1ccc(OC(=O)/C=C/c2ccco2)cc1	none
CCN1/C(=C/c2ccc3ccccc3[n+]2CC)Sc2cc(NC(C)=O)ccc21	none
CC[n+]1c(/C=C/N(C)c2ccccc2)sc2ccc(OC)cc21	Sa growth inh -0.6
CCN(C(=O)Nc1cn(C)c(=O)c2ccccc12)c1cc(C)ccc1C	none
O=C(O)CCSc1nnnn1C1CCCCC1	none
COc1ccc(SCC(=O)O)cc1	none
NC(=S)c1sc(=S)n(-c2ccccc2)c1N	none
c1cc2c(cc1C1CCCCC1)c1c3n2CCN=C3CCC1	Sa growth inh -2.0
CCC(C)N1C(=O)S/C(=C/c2ccc(O)c(Cl)c2)C1=O (stereo not drawn)	Sa growth inh -0.6
CCOC(=O)/C=C/c1ccc(-c2ccc(F)cc2)o1	none
C=CCNC(=O)Nc1ccc(F)c(Cl)c1	none
O=C(NCCO)c1c(Cl)cccc1Cl	none
COc1ccc(-n2nnnc2SCSc2nnnn2-c2ccc(OC)cc2)cc1	none
C[n+]1ccc(/C=C/c2ccc3c(c2)OCO3)c2ccccc21	Sa growth inh 0.0
Cc1ccc(NC(=O)c2ccc(CNS(=O)(=O)c3ccc4c(c3)C(C)(C)C(=O)N4C)cc2)cc1C	none (no result: S aureus helic)
Cc1cc2ncn(C(=O)c3ccccc3C(=O)O)c2cc1C	none (no result: Sa growth inh)
Cc1ccc(Cl)cc1N1CCN(C(=O)Cn2nc(C)c3sc4ccccc4c3c2=O)CC1	none (no result: S aureus helic)
Cc1ccc(Cl)cc1N1CCN(Cn2sc3ccccc3c2=O)CC1	Sa growth inh -0.4
COc1cc2cc3c4c(cc(OC)c(OC)c4c2cc1OC)CCN3C	Sa growth inh 6.6
N=C1S/C(=C/c2ccccc2)C(=O)N1c1nonc1N	none
Nc1c(S(=O)(=O)c2ccccc2)c2nc3ccccc3nc2n1/N=C/c1ccncc1	none
CC1=NN(c2cccc(C(F)(F)F)c2)C(=O)C1	Sa growth inh 0.4
Cc1cccc(NC(=S)NC2CCCC2)c1	none
CCOc1cc(/C=C2/SC(=S)N(C(CC)C(=O)O)C2=O)ccc1O (stereo not drawn)	none
CC1=NN(c2cccc(SC(F)F)c2)C(=O)C1	none
O=C(NCC(c1ccc2c(c1)OCO2)N1CCN(c2ccccc2)CC1)c1ccc(F)c(F)c1 (stereo not drawn)	none (no result: S aureus helic)
O=c1[nH]c(-c2ccccc2)cs1	none
NNC(=O)COc1ccccc1	none (no result: S aureus helic)
Oc1ccc(N=Cc2ccccc2O)cc1	none
CN1CCN(c2c(F)cc3c(=O)c(C(=O)O)cn4c3c2SCC4)CC1	Sa growth inh -0.4 (no result: S aureus helic)
Cc1ccc2c(c1)c1c3n2CCCNC3CCC1 (stereo not drawn)	none
CCn1c2ccccc2c2cc(C(N)=O)ccc21	none
O=C(NC(=O)c1cccc(F)c1)Nc1nc(-c2ccccc2)cc(C(F)(F)F)n1	none
CCOC(=O)c1cccc2c1-c1ccccc1C2=O	none (no result: S aureus helic)
N#Cc1ccc(NCC(=O)Nc2ccc(N3CCOCC3)cc2)cc1	none
CN(C)C(=O)/C=C/c1ccc2c(c1)OCO2	none
O=C1c2ccccc2-c2nc3nonc3nc21	none
COc1cc2c(C#N)c(N(C)CCc3ccc(OC)c(OC)c3)nc(N)c2c(N)n1	none
CN(CC(=O)Nc1ncc(Cl)cc1Cl)Cc1ccc(Cl)cc1	none
CC1(C)CC(NCc2ccccc2F)CC(C)(C)N1	none
CC(Oc1ccc(-c2ccccc2)cc1)c1nnc(-c2cccs2)o1 (stereo not drawn)	none
COc1ccc(/C(O)=C/C(=O)C(=O)NC2C3CC4CC(C3)CC2C4)cc1 (stereo not drawn)	none
C/C(=N\OC(=O)c1ccc(C(F)(F)F)cc1)c1cc[nH]c1	none
O=S(=O)(Nc1ccc(Cl)cc1OC(F)(F)F)C(F)(F)F	Sa growth inh 9.5
CNS(=O)(=O)c1cc(C(C)(C)C)cc(C)c1C	none
O=C(Cc1ccccc1)Oc1cccc2cccnc12	none (no result: Sa growth inh)
COc1cccc2c1C(=O)c1c(O)c3c(c(O)c1C2=O)C[C@@](O)(C(C)=O)C[C@@H]3O[C@H]1C[C@H](N)[C@H](O)[C@H](C)O1	none (no result: S aureus helic)
N#Cc1nccnc1N1CCN(Cc2ccccc2)CC1	none (no result: S aureus helic)
CCN1CCN(c2cc3c(cc2F)c(=O)c(C(=O)O)cn3C2CC2)CC1	Sa growth inh -0.9 (no result: S aureus helic)
CCn1cc(C(=O)NCc2cccnc2)c(=O)c2cc(S(=O)(=O)N3CCCC3)ccc21	none
COc1ccc(C(CC(=O)O)Sc2ncn[nH]2)cc1 (stereo not drawn)	none
